The record followed here is PubChem BioAssay AID651593 (National Center for Advancing Translational Sciences (NCATS), 2012).

Molecules are shown by their SMILES. “And” between values parts separate entries of the source, which are not always exact repeats. Identical values can stand only once. Among all 1,100 compounds or so, about 860 (78%) were called active. About 19% were inconclusive and are not listed. Calls follow the shape of the dose curve; as a rule, active = well fitted activation curve with a large enough effect; inconclusive = small, poorly fitted or top-dose-only effect; inactive = flat fitted curve, though single readings scatter. The set was probably picked from earlier hits. Some of the results follow.
Potency is read from the fitted curve at half-maximal effect.

This test in a line: qHTS of Nrf2 Activators: Hit Validation in Primary Assay. Also: nearly all actives have a fitted effect of over 70% in size. The note with it: Nrf2/ARE reporter cell assay; Potency: activation; series mostly up to 46.1 µM. The gist of the method: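 Luminescence from Steady-Glo lysis reagent, read after 30 min, reported ARE-luciferase activity in AREc32_fluc stable cells. Compounds were tested at several concentrations, incubated 24 h at 37 °C with 5% CO2 following overnight seeding.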
A general note: qHTS replaces the single test concentration by a dilution series.
`O=C(O)CCCCCN1C(=O)/C(=C\c2ccncc2)SC1=S`: the Potency was 2.91 µM (active). With `O=C(COc1cccnc1[N+](=O)[O-])Nc1cccc2ccccc12`, the Potency is 16.4 µM (active). To `O=C(NCCc1c[nH]c2ccccc12)c1ccc([N+](=O)[O-])o1` belongs 5.17 µM (active); to `Cc1cc(N/N=C/c2c(O)ccc3ccccc23)nc(-c2ccccc2O)n1`, “inactive”. With `CC(=O)Cn1nnc2sc(-c3ccccc3)cc2c1=O` the figure was 2.06 µM (active) and 5.8 µM (active); with `C/C(=N\NC(=O)COc1ccccc1[N+](=O)[O-])c1cccs1`, 6.51 µM (active); with `COC(=O)C1=C(C)NC(=O)/C1=C\c1ccco1`, 3.66 µM (active). `O=C(Nc1ccccc1F)c1cc(-c2ccco2)nc2ccccc12`: the Potency is 2.06 µM (active). To `Nc1ccccc1N1C(=O)c2cccc3cccc(c23)C1=O` belongs 16.4 µM (active); to `COc1cc2c(cc1NC(=O)c1cccc(F)c1)CCCC2`, 2.59 µM (active); to `S=c1[nH]nc(COc2ccccc2)n1/N=C/C(Cl)=C/c1ccccc1`, 4.61 µM (active). With `Brc1ccc2nc(-c3ccco3)c(Cc3ccsc3)n2c1` the figure was 20.6 µM (active); with `O=Cc1c(NCc2ccco2)nc2ccccn2c1=O`, 1.64 µM (active); with `COc1ccc(C(C#N)=C2C=CC(=NO)C=C2)cc1`, 1.3 µM (active). As for `CCN1C(=O)/C(=C\c2ccco2)C(C(=O)OC)=C1C`, the Potency is 3.26 µM (active). Turning to `O=C(Nc1ccccn1)Nc1ccccc1[N+](=O)[O-]`, the Potency was 4.11 µM (active). As for `O=C(N=Nc1c(O)[nH]c2ccc(Br)cc12)c1ccco1`, the Potency was 3.26 µM (active). With `O=C(N=Nc1c(O)[nH]c2ccccc12)c1ccco1` the figure was 2.31 µM (active); with `Cc1ccc(-c2cc(-c3cccc(F)c3)n[nH]2)c(O)c1`, 2.59 µM (active). With `N=c1n(CCN2CCOCC2)c2ccccc2n1CC(=O)c1cccc([N+](=O)[O-])c1` the figure was 2.91 µM (active); with `Cc1cccn2c(=O)c(C=NCCO)c(NCc3ccco3)nc12`, 2.59 µM (active); with `Fc1cccc(Cc2c(-c3ccco3)nc3ccc(Br)cn23)c1`, 20.6 µM (active). Turning to `COc1ccccc1Cc1c(-c2ccco2)nc2c3ccccc3ccn12`, the Potency was 7.31 µM (active).

In the case of `Cc1ccc(/C=C/C(=O)Nc2ccc([N+](=O)[O-])c(NC(=O)/C=C/c3ccc(C)o3)c2)o1`, the Potency was 8.2 µM (active). To `COc1c(Cl)cc(C(=O)NCc2ccco2)cc1Cl` belongs 14.6 µM (active); to `O=c1oc2ccccc2cc1-c1nc(-c2cccs2)cs1`, 3.66 µM (active). To `CC(=O)Oc1ccc(-c2nc3c(C)cccc3c(=O)o2)cc1` belongs 9.2 µM (active); to `Nc1c(Cl)cc(N=Nc2ccccc2)cc1Cl`, 2.59 µM (active). With `Cc1ccc(Cl)c2sc(NC(=O)C3CC3)nc12` the figure was 5.8 µM (active); with `O=C(Nc1cccc([N+](=O)[O-])c1)Nc1cccs1`, 18.4 µM (active). Turning to `O=C(Nc1ccccn1)c1ccc(Cl)c([N+](=O)[O-])c1`, the Potency was 18.4 µM (active).

For the compound `O=C(Nc1nnc(-c2ccccc2F)s1)Nc1ccccc1F`, the Potency was 1.84 µM (active). Take `Cc1nn(C)c(C)c1/C=C(/C(=O)C(C)(C)C)n1cncn1`: the Potency is 11.6 µM (active). Regarding `O=C(Cn1cnc2scc(-c3cccc([N+](=O)[O-])c3)c2c1=O)NCc1ccco1`, the Potency was 7.31 µM (active). For the compound `O=C(CSc1nnc2c(n1)[nH]c1ccccc12)NCc1ccco1`, the Potency was 20.6 µM (active). To `O=C(CC(=O)c1ccccn1)c1ccccc1` belongs 3.66 µM (active).

As to `Cc1ccc(CNC(=O)c2sccc2-n2cccc2)cc1`, the Potency is 5.17 µM (active). To `CCCCn1c(O)c(N=Nc2ccccn2)c2ccccc21` belongs 2.91 µM (active). `N#Cc1c(-c2ccco2)cc(-c2ccc(F)cc2)nc1N`: the Potency is 2.31 µM (active).

Take `O=C(N/N=C/c1ccc(-c2cccc([N+](=O)[O-])c2)o1)c1cccs1`: the Potency is 2.06 µM (active).

On to `O=c1cc(-c2cccc(Br)c2)oc2cccc(O)c12`, for which the Potency is 5.8 µM (active). With `Cc1ccc(-n2nc3c([n+]2[O-])CCc2c-3no[n+]2[O-])cc1`, the Potency is 0.291 µM (active). Regarding `COc1ccc(NC(=O)c2cc(-c3cccs3)on2)c(OC)c1`, the Potency was 1.3 µM (active). Regarding `Cc1ccc(N=C2NC(=O)/C(=C/C=C/c3ccco3)S2)cc1`, the Potency was 2.06 µM (active). To `N#Cc1c(-c2ccco2)cc(-c2ccccn2)nc1N` belongs 2.31 µM (active). As for `O=C(c1ccc(S(=O)(=O)Cc2ccccc2Cl)c([N+](=O)[O-])c1)N1CCOCC1`, the Potency was 18.4 µM (active). To `Cc1ccc(C(=O)Nc2nc(-c3ccco3)c(-c3ccco3)s2)o1` belongs 0.92 µM (active). With `O=c1[nH]c(O)c(/C=C2\C=Nc3ccccc32)[nH]1` the figure was 14.6 µM (active). In the case of `C(=N\Nc1nc2ccccc2[nH]1)/c1c[nH]c2ccccc12`, the Potency is 16.4 µM (active). Turning to `O=C(Nc1nc2c(ccc3ccccc32)s1)c1ccco1`, the Potency is 1.16 µM (active). With `CCn1c(/C=C/c2ccccc2)nc2ccccc2c1=O`, the Potency was 4.11 µM (active). Consider `Oc1ccc(Br)cc1-c1cc(-c2ccco2)[nH]n1`, for which the Potency was 3.66 µM (active).

Take `CC(=O)N1CCc2c(sc(NC(=O)CCS(=O)(=O)c3ccccc3)c2C#N)C1`: the Potency was 18.4 µM (active).

`Cc1c(NC(=O)Nc2cccs2)cccc1[N+](=O)[O-]`: the Potency is 11.6 µM (active).

On to `O=[N+]([O-])c1ccc(Cl)cc1C=NNc1ccccn1`, for which the Potency is 3.26 µM (active). To `NC(=O)N/N=C/c1ccccc1OC(=O)c1ccccc1Br` belongs 3.26 µM (active); to `N/C(=N\OC(=O)c1cccc2ccccc12)c1ccc(Br)cc1`, 9.2 µM (active). With `COc1ccccc1NC(=O)c1cnc(SCC(=O)NCCc2ccccc2)n(C)c1=O`, the Potency was 3.66 µM (active). For the compound `CCN=c1scc(C)n1/N=C/c1ccsc1`, the Potency is 7.31 µM (active).

As to `O=C1CSC(=S)N1Cc1cccnc1`, the Potency is 10.3 µM (active). For `CCOc1cc(C=O)cc(N=Nc2cccc([N+](=O)[O-])c2)c1O`, the Potency is 16.4 µM (active). With `O=C1S/C(=C\C=C\c2ccco2)C(=O)N1c1ccc(O)cc1` the figure was 2.31 µM (active); with `COc1ccc(Cl)cc1-c1nc(-c2ccncc2)no1`, 4.61 µM (active).

In the case of `Cc1cc(C)n2nc(-c3ccc(F)cc3)cc2n1`, the Potency was 20.6 µM (active). With `Clc1ccc2c(NCc3ccccn3)ncnc2c1` the figure was 4.61 µM (active); with `c1ccc(-c2noc(-c3cccc4ccccc34)n2)cc1`, 2.31 µM (active); with `O=C1/C(=C/c2ccccc2O)SC(=S)N1Cc1cccnc1`, 4.61 µM (active). For `Cc1nc(Nc2ccccc2F)c2oc3ccccc3c2n1`, the Potency is 2.31 µM (active). For `Cc1sc2ncnc(NCc3ccco3)c2c1C`, the Potency was 3.66 µM (active). To `COC(=O)c1cc2c(s1)-c1cc(F)ccc1OC2` belongs 9.2 µM (active).

Regarding `COc1cc2c(cc1NC(=O)c1ccco1)CCCC2`, the Potency is 3.26 µM (active). On to `COc1ccc(Cl)cc1C(=O)NC(=S)Nc1nc(C)cc(C)n1`, for which the Potency entry is “inactive”. Turning to `N=c1oc2ccccc2cc1-c1nc(-c2ccccc2)cs1`, the Potency is 3.66 µM (active). To `Cc1nc([N+](=O)[O-])c(Br)n1Cc1ccccc1` belongs 20.6 µM (active); to `COC(=O)CSc1nc2ccccn2c(=O)c1C=O`, 20.6 µM (active); to `S=c1[nH]nc(-c2cccnc2)n1/N=C/C(Cl)=C\c1ccccc1`, 14.6 µM (active). To `CCn1c(NC(=O)c2ccccc2)nc2ccccc21` belongs 3.66 µM (active); to `O=C(Nc1ncc2c(n1)-c1ccccc1CC2)c1ccccc1`, 5.17 µM (active). To `Cc1ccc([N+](=O)[O-])c(OCc2ncc(Cl)n2C)c1` belongs 18.4 µM (active); to `S=c1[nH]nc(-c2ccco2)n1/N=C/C(Cl)=C/c1ccccc1`, 23.1 µM (active).

For the compound `O=C(COCc1cc(-c2cccs2)on1)Nc1cc(Cl)ccc1O`, the Potency is 2.31 µM (active).

Consider `Brc1cc(Cc2nnc(-c3ccccc3)o2)c(Br)s1`, for which the Potency was 8.2 µM (active). With `Cc1cc(C)n2nc(/C(C#N)=C/c3ccccn3)c(C#N)c2n1` the figure was 18.4 µM (active).

Regarding `N#Cc1c(NC(=O)c2ccc([N+](=O)[O-])o2)sc2c1CCC2`, the Potency is 3.66 µM (active).

On to `CCc1nnc(NC(=O)/C=C/c2ccco2)s1`, for which the Potency is 6.51 µM (active).

Take `N#Cc1sc2nc(-c3ccccc3)cc(C(F)(F)F)c2c1N`: the Potency was 2.59 µM (active).

Regarding `Cn1c(=O)c(C(=O)NNC(=O)c2ccccc2F)c(O)c2ccccc21`, the Potency was 2.31 µM (active).

As for `Cc1ccc(NC(=O)/C=C/c2ccc([N+](=O)[O-])s2)cc1`, the Potency is 2.31 µM (active). Consider `CCn1ncc(Br)c1C(=O)Nc1cc([N+](=O)[O-])ccc1C`, for which the Potency was 2.91 µM (active). To `Oc1ccccc1-c1csc(-c2ccccc2)n1` belongs 7.31 µM (active).

Take `O=[N+]([O-])c1cccc(-c2nc(-c3ccccn3)no2)c1`: the Potency is 2.06 µM (active). To `Cc1cc(C)n(-c2nc3ccccc3c(=O)n2OCc2ccc(F)cc2)n1` belongs 1.84 µM (active). With `Cc1noc(C(=O)Nc2cc(Cl)ccc2O)c1Cl` the figure was 2.91 µM (active); with `O=C1N/C(=N\N=C\c2ccco2)SC1Cc1ccccc1[N+](=O)[O-]` (centres undefined), 2.06 µM (active); with `O=C(/C=C/c1ccccc1)Nc1ncn[nH]1`, 3.66 µM (active). With `O=C(NC1CCCCC1)N(c1ccccc1)c1nnc(-c2cccc([N+](=O)[O-])c2)s1`, the Potency is 7.31 µM (active). With `Clc1ccsc1-c1csc(-c2cccnc2)n1`, the Potency was 2.06 µM (active). For the compound `CC(=O)c1sc(Nc2ccccc2)nc1C`, the Potency is 18.4 µM (active). With `COCCNc1ccc(-c2nc(-c3ccco3)no2)cc1[N+](=O)[O-]` the figure was 1.46 µM (active).
